Laboratory results from the supplement of paper PMC6555819.

The sequences below were run on PPARg:RXRa 270nM:90nM, anti-RXR (NR concentration 270 nM, RXRa partner concentration 90 nM) (assay: PBM binding z-score (relative to random genomic background probes); higher = stronger binding; sequences stand for … in GC…GCGATTGACAGCGTAGAATGAAGG).
Summary of the method: (§1)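 Regression normalization was applied to scanned fluorescence from custom Agilent 4×180K protein-binding microarrays. Before scanning, arrays were incubated 1 h with ligand-free nuclear receptor dimers, and binding was detected with antibodies against each partner (one per run). Binding z-scores use the random background probes as reference.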

Sequence | PBM binding z-score
TTACCAGGGTGAAGGTCGTTGATCCCTCTGTAGA | 6.39
TCATATAGGTAAACTGGTGAAAGTCCGTAAGTTA | 2.31
TCTATTAGTTCATTAGGGCAACCGAAACAGCGGA | 2.92
TCTTGTAGATCAACGGTTAAGAAAGCCGAAGCCT | 2.61
TCTAGTTAGTCAAAGGTCACACACTCGAAATGCG | 7.8
ATCTCTATGTAACCAAGTTCAGTGAATGCCGAAC | 0.822
TGAATGAGGTTATAAGATCACGGAACGTTGCAAA | 2.44
CGTCAAAGTTCGAGGTAACGTAACAGAAAGCAGC | 1.98
CAAACTAGGCCAAAGGTCAAAGTCGAGCCAACCA | 10.6
GCATATAGGTAATAGAAGGTGAAAGTCCGATTGT | 1.35
TCTTGTAGATCAGCAGGTTAAGAAGGCTGGCCAA | 1.6
GCTGCTAGGTCAACTGATCGTCAGCTAAAGCTCG | 3.43
TTACCAAGGGGAAGGTCGTTGATCCCTCTGTAGA | 2.13
CTCGAAAGGTTGGTTGAGGTGAGTATACGGATAA | 0.107
TCTTGTAGATAAATAGAGGTTAAGAAAGTGCGCT | 1.83
GCTCGGAGGATAAGGTCAGAGCTTTGTCCGTAGA | 1.3
TCATATCGGTAAAGGTGAAAGTCGAACGATATGA | 3.12
CGTCCAAGGTCAACGGTCAGTGAAGAGATGACGG | 5.78
GCTATTAGTTGATAGGGCAACCGAATGATTCTCG | 1.48
GATACAGGGTCAAGGCCGGAGTACGCGTATTGAT | 5.32

Sequence | PBM binding z-score
CGAACTAGGTCATTGACACGACAGTGAATAGTAA | 6.21
CCTACTGTGCCAAAGGTCATTGATTCCAATGCTC | 9.67
TCTCGGAGTACACGAAAGGTCAGAGCTCGACATC | 3.53
CCAGACAGGTGAAAGGGAACTCAGTCTGGTACGC | 3.24
ATCTAAAGGTCGTGAGGTGAGTATACAGAAAGGC | 4.73
CCGACTGCGGCAAAGGTTACCATACTCAGTACGA | 4.2
TCTTGTAGCTCAGCAGGTTAAGAAAGCTGGCCAA | 0.729
CCTACTGGGCGAAAGGTCATTGATTCCAATGCTC | 9.6
ATTGAAAGGTCGTGAGGTGAGTATACAGAAAGGC | 5.01
CTAGACAGGTGAGAAGGTAACTCAGCCTCGATTA | 0.818
AGTCAAAGTTCACTAGGTGACGTAAGATTCAGCT | 7.04
TCTTGTAGATCAAGCAGGTTAAGCAAGCCTGAGT | 1.09
GCTAGCAGGCCATTTGGTTCACTCAATGACGGGC | -0.536
CCTAGCAGGCCAAGCTGGGTCACTCAAGGCTTGA | 0.0206
GCAGAGAGGTGAAACGCAGGTAACTCAGGGTGGC | 1.02
TCTTGTAGATTAAGCAGGTTAAGAAAGCCTGAGT | 1.37
CCTGGTAGGTCAATGGTCAGCTAAAGCAGCTCGC | 6.4
GCAGACAGGTGAAACGCACGTAACTCAGGGTGGC | 0.0365
TCTAGAAGGCCAGAGGGTCACTCAAGAGGTACGG | 2.98
GGAGACAGGTGAAACGCAGGTAACTCAGGGTGGC | 0.0474

What follows are sequences tested on PPARg:RXRa 30nM:10nM, anti-RXR (NR concentration 30 nM, RXRa partner concentration 10 nM) in the same assay as above.
Summary of the method: as §1

Sequence | PBM binding z-score
TTACCAGGGTGAAGGTCGTTGATCCCTCTGTAGA | 4.84
TCATATAGGTAAACTGGTGAAAGTCCGTAAGTTA | 3.92
TCTATTAGTTCATTAGGGCAACCGAAACAGCGGA | 3.81
TCTTGTAGATCAACGGTTAAGAAAGCCGAAGCCT | 3.23
TCTAGTTAGTCAAAGGTCACACACTCGAAATGCG | 6.86
ATCTCTATGTAACCAAGTTCAGTGAATGCCGAAC | 0.337
TGAATGAGGTTATAAGATCACGGAACGTTGCAAA | 1.12
CGTCAAAGTTCGAGGTAACGTAACAGAAAGCAGC | 0.481
CAAACTAGGCCAAAGGTCAAAGTCGAGCCAACCA | 11
GCATATAGGTAATAGAAGGTGAAAGTCCGATTGT | 0.321
TCTTGTAGATCAGCAGGTTAAGAAGGCTGGCCAA | 2.59
GCTGCTAGGTCAACTGATCGTCAGCTAAAGCTCG | 0.361
TTACCAAGGGGAAGGTCGTTGATCCCTCTGTAGA | 0.461
CTCGAAAGGTTGGTTGAGGTGAGTATACGGATAA | 0.0087
TCTTGTAGATAAATAGAGGTTAAGAAAGTGCGCT | 2.94
GCTCGGAGGATAAGGTCAGAGCTTTGTCCGTAGA | -0.139
TCATATCGGTAAAGGTGAAAGTCGAACGATATGA | 3.8
CGTCCAAGGTCAACGGTCAGTGAAGAGATGACGG | 2.86
GCTATTAGTTGATAGGGCAACCGAATGATTCTCG | 0.376
GATACAGGGTCAAGGCCGGAGTACGCGTATTGAT | 1.81

Sequence | PBM binding z-score
CGAACTAGGTCATTGACACGACAGTGAATAGTAA | 3.95
CCTACTGTGCCAAAGGTCATTGATTCCAATGCTC | 9.47
TCTCGGAGTACACGAAAGGTCAGAGCTCGACATC | 2.52
CCAGACAGGTGAAAGGGAACTCAGTCTGGTACGC | 1.06
ATCTAAAGGTCGTGAGGTGAGTATACAGAAAGGC | 2.02
CCGACTGCGGCAAAGGTTACCATACTCAGTACGA | 2.28
TCTTGTAGCTCAGCAGGTTAAGAAAGCTGGCCAA | 1.58
CCTACTGGGCGAAAGGTCATTGATTCCAATGCTC | 9.1
ATTGAAAGGTCGTGAGGTGAGTATACAGAAAGGC | 2.23
CTAGACAGGTGAGAAGGTAACTCAGCCTCGATTA | 0.0715
AGTCAAAGTTCACTAGGTGACGTAAGATTCAGCT | 3.81
TCTTGTAGATCAAGCAGGTTAAGCAAGCCTGAGT | 2.44
GCTAGCAGGCCATTTGGTTCACTCAATGACGGGC | -0.633
CCTAGCAGGCCAAGCTGGGTCACTCAAGGCTTGA | -0.847
GCAGAGAGGTGAAACGCAGGTAACTCAGGGTGGC | -0.323
TCTTGTAGATTAAGCAGGTTAAGAAAGCCTGAGT | 2.84
CCTGGTAGGTCAATGGTCAGCTAAAGCAGCTCGC | 4.37
GCAGACAGGTGAAACGCACGTAACTCAGGGTGGC | -0.437
TCTAGAAGGCCAGAGGGTCACTCAAGAGGTACGG | 3.24
GGAGACAGGTGAAACGCAGGTAACTCAGGGTGGC | -0.768
